This excerpt belongs to a sample that is enriched for hits.
HT1080 IDH1KD tx – qHTS for induction of synthetic lethality in tumor cells producing 2HG: qHTS for the HT-1080-IDH1KD cell line. AID 686971, 2013. Potency, µM (doses to about 46.1 µM), for the others: top-dose activity, negative = toxicity, most hits filed as cytotoxic. HT-1080 IDH1 knockdown viability, ATP luminescence, 48 h. 2% of 360,000 active;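 note: potency is the fitted concentration of half-maximal effect; 0% = DMSO wells and -100% = cell-free medium wells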
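IDH1KD HT-1080 cells, 750/well, RPMI + 5% FBS; compound pinned after 2 h settling; 48 h, 37 °C; CellTiter-Glo luminescence; % activity normalised to DMSO and no-cell wells; curves fitted, classed by r2 and efficacy.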
TDP1 cell CPT – qHTS for Inhibitors of human tyrosyl-DNA phosphodiesterase 1 (TDP1): qHTS in cells in presence of CPT | chicken DT40 Tdp1-/-;hTDP1 cells + 20 nM CPT, ATP luminescence, 48 h | Potency, µM (top dose mostly 46.2 µM), for inactives: at the highest dose activity change, negative = growth inhibition, actives largely listed as inhibitors | 12% of 420,000 active | AID 686979, 2013; note: potency is the fitted concentration of half-maximal effect; nearly all actives have a fitted effect of over 55% in size
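Cell growth measured by CellTiter-Glo luminescence after a minimum 48 h, 37 C compound exposure with 20 nM CPT in Tdp1-knockout DT40 cells stably expressing hTDP1, seeded 400/well; qHTS titration format.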
DT40 TDP1 no CPT – qHTS for Inhibitors of human tyrosyl-DNA phosphodiesterase 1 (TDP1): qHTS in cells in absence of CPT; Potency, µM (highest dose often 46.2 µM), for the others: top-dose activity change, negative = growth inhibition, hits mostly inhibitors; 15% of 420,000 active; DT40 Tdp1-/- hTDP1 cells, no CPT, ATP luminescence, 48 h; note: potency is the fitted concentration of half-maximal effect; nearly all actives have a fitted effect of over 55% in size
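Camptothecin absent (DMSO only). Human TDP1-complemented DT40 knockout cells, 400 cells/well, 37 °C for minimum 48 hr; ATP measured via CellTiter-Glo, 30 min dark incubation, luminescence.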
ALOX12 inh – Primary qHTS assay for inhibitors of human arachidonate 12S-lipoxygenase (ALOX12): Round 2; purified 12hLO, xylenol orange hydroperoxide absorbance; Potency, µM (top dose mostly 108 µM), inactives show at the top dose activity change, negative = inhibition, hits mostly inhibitors; AID 1671190, 2021; 1.1% of 580,000 active; Polyunsaturated fatty acid lipoxygenase ALOX12 (Homo sapiens), P18054; note: potency is the fitted concentration of half-maximal effect
Target sequence (P18054 whole entry, looked up): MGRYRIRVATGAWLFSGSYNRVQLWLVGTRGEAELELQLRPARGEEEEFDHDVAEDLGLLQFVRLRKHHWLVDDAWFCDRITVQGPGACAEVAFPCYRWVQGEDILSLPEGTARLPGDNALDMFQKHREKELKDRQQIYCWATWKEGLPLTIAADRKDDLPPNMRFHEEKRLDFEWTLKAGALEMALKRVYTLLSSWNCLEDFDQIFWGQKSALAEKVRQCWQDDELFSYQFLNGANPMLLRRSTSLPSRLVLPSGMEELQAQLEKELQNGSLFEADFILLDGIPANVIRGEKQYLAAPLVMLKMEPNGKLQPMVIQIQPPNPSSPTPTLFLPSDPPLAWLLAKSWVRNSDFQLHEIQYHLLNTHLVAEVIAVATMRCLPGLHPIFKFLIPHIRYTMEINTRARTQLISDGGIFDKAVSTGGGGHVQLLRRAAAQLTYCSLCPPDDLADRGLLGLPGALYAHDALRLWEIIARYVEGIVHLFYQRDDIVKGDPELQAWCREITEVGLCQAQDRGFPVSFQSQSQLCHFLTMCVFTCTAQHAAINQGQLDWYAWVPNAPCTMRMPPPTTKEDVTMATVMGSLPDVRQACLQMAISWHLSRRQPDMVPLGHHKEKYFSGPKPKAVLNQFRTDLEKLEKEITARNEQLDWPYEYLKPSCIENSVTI
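Hydroperoxide product was detected by ferrous iron/xylenol orange as the 573 to 405 nm absorbance ratio. Arachidonic acid at 40 uM (final) was turned over for 30 min at room temperature by 150 nM human 12hLO, pH 7.0 Hepes buffer, after 15 min compound preincubation.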
IL1B secr inh – qHTS for Inhibitors of Inflammasome Signaling: IL-1-beta AlphaLISA Primary Screen; AID 743279, 2014; THP-1 LPS/ATP IL-1B secretion, AlphaLISA, 16 h; stronger effect = lower value; activity change, % at 57.5 µM; 4.7% of 360,000 active; in the data active = activity change below about -50%; inconclusive = mostly about -30% to -49%
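THP-1 cells pretreated 1 hr with compounds (up to 57.5 uM final), then stimulated with LPS (250 ng/mL final) plus ATP (1.25 mM final); secreted IL-1B measured by AlphaLISA after 16 hr, decreased signal indicating inhibition.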
HT1080NT lethal – qHTS for induction of synthetic lethality in tumor cells producing 2HG: qHTS for the HT-1080-NT fibrosarcoma cell line | HT-1080-NT fibrosarcoma viability, CellTiter-Glo ATP luminescence, 48 h | Potency, µM (series often up to 46.1 µM), without a hit: top-dose activity, negative = less viability, actives largely listed as cytotoxic | 1.6% of 360,000 active;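 note: NT is the 2HG producing partner of a matched IDH1 knockdown line; potency is the fitted concentration of half-maximal effect; 0% = DMSO-treated cells and -100% = media-only wells without cells; nearly all actives have a fitted effect of over 55% in size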
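Read-out is CellTiter-Glo luminescence after 10 minutes at room temperature, following 48 hours' compound treatment of HT-1080-NT cells (750 cells/well, RPMI, 5% FBS, 37 degrees C).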
* marks the source's active call; other numbers are inactive results; i = inactive; ? = inconclusive; · = not tested or not shown; [ ] = remark or other dose. Unless noted, calls come from the whole dose curve; as a rule, active = well fitted curve in the direction sought with a large enough effect; inconclusive = small, poorly fitted or top-dose-only effect, or another doubt; inactive = no such curve, though single readings can be large; an effect the other way counts as inactive or inconclusive. Unless noted, % is set by controls: 0 for no effect and ±100 for the full control effect.

SMILES	HT1080 IDH1KD tx	TDP1 cell CPT	DT40 TDP1 no CPT	ALOX12 inh	IL1B secr inh	HT1080NT lethal
Cc1cc(NS(=O)(=O)c2ccc(NC(=O)Nc3ccccc3)cc2)no1	-0.9%	-17.8%	-3.3%	6.8%	8.0	-5.5%
Cc1cc(NC(=O)CSc2nc(C(C)C)nc3ccccc23)no1	16.4µM*	?	?	0.0%	-18.2	?
COc1ccc(CNC(=O)c2nc(SC(C)C)ncc2Cl)cc1	·	29.1µM*	23.1µM*	?	·	·
O=C(NCCCN1CCOCC1)c1c(OCC2CC2)cc(=O)n2c1CCCCC2	·	·	·	9.6%	·	·
CCCCCCCCN1C(=O)[C@H](CC(=O)N2CCCCC2)C[C@@]2(C(=O)OC)CC(C)(C)CC=C12	?	8.2µM*	6.51µM*	-6.4%	8.1	?
CC(C)=CC1C(C(=O)Nc2c(C)cc(C)cc2C)C1(C)C (stereo not given)	·	·	·	-4.1%	·	·
CC(C)C(NC(=O)c1n[nH]c(=O)c2ccccc12)c1ccc(C(C)(C)C)cc1 (stereo not given)	·	·	·	-5.0%	·	·
c1ccc(-c2noc(-c3ccno3)n2)nc1	5.1%	2.3%	-2.1%	170.7%	40.2	6.8%
COc1ccccc1N1CCN(C(c2cccs2)C(C)NC(=O)c2ccncc2)CC1 (stereo not given)	-0.1%	20.6µM*	?	0.0%	4.5	-4.7%
CCOC(=O)c1cnc2c(c(C)nn2C)c1Oc1ccc(Cl)cc1	-27.4%	16.4µM*	?	?	27.6	-21.9%
Clc1ccccc1NN=Cc1ccccn1	?	-6.3%	-28.4%	?	0.0	-10.3%
CCN1C(=O)c2ccccc2Sc2ccc(C(=O)NCCN3CCOCC3)cc21	5.2%	11.6%	8.0%	-12.9%	7.7	3.5%
CCN1C(=O)C2(CCN(C(=O)c3c(C)noc3C)CC2)c2ccccc21	·	·	·	3.5%	·	·
O=[N+]([O-])c1cc(Cl)ccc1N1CCCCC1	-10.0%	0.8%	-13.4%	-11.8%	?	-6.2%
N#CCC1(O)C(=O)Nc2ccccc21 (stereo not given)	·	·	·	7.1%	·	·
Cc1ccc(C(=O)NC(C)c2ccc(-n3ccnc3)cc2)o1 (stereo not given)	2.8%	16.6%	1.2%	25.1%	-17.8	7.2%
O=C(COCc1cc(-c2ccc(F)cc2)on1)Nc1ccc2c(c1)OCCO2	·	·	·	20.1%	·	·
Clc1ccc(CN2CCCCCC2)cc1	25.8%	0.1%	-3.4%	0.794µM*	-0.9	8.0%
CC(C)(C)CC(C)(C)N=C1Nc2ccc(Cl)cc2NC12C[C@H]1CCC(=O)N3CC[C@@H](C2)[C@@H]13 (stereo not given in full)	·	?	12.6µM*	·	·	·
COc1cc(C2OCC3C(c4ccc(OC5OC(CO)C(O)C(O)C5O)c(OC)c4)OCC23)ccc1O (stereo not given)	-3.6%	1.0%	-1.8%	5.01µM*	-3.3	-3.9%
Cc1cccc(-n2ncc3c(N4CCCCCC4)ncnc32)c1	·	?	20.6µM*	-22.7%	·	·
OC[C@@H]1CN(CC2CC2)C[C@H]1c1nc(-c2ccncc2)no1	·	·	·	12.5%	·	·
CCCCc1ccc(NC(=O)CSc2nnc(-c3cc(-c4ccccc4)n[nH]3)n2N)cc1	·	·	·	-16.3%	·	·
CN(C)C(=O)CSc1nnc(-c2cc(-c3cccs3)nc3ccccc23)o1	-6.6%	-45.7%	18.4µM*	19.6%	-60.3*	-0.3%
O=C(COc1ccc2ccc(=O)oc2c1)Nc1ccc(F)cc1F	·	·	·	40.7%	·	·
SMILES	HT1080 IDH1KD tx	TDP1 cell CPT	DT40 TDP1 no CPT	ALOX12 inh	IL1B secr inh	HT1080NT lethal
Cc1csc(Sc2ccc(C(=O)OCC(=O)Nc3ccc(OC(F)(F)F)cc3)cc2[N+](=O)[O-])n1	-4.8%	-13.8%	?	-18.9%	-9.5	0.1%
N#C/C(=C\c1c(Oc2ccc(Br)cc2)nc2ccccn2c1=O)c1nc2ccccc2s1	·	-73.1%	16.4µM*	?	·	·
Cc1cnc(C(=O)Nc2ccc(N3CCN(C(=O)OC(C)(C)C)CC3)cc2)cn1	?	4.61µM*	2.31µM*	0.0%	50.3	?
Cc1ccc(F)cc1NC(=O)Cn1c(C)cc(C)c(C#N)c1=O	·	20.6µM*	2.1%	0.0%	·	·
Cc1cc(C(=O)NNC(=O)c2ccc(C(F)(F)F)cc2)no1	15.2%	3.8%	-13.7%	450.1%	·	0.1%
Cc1ccccc1CN(C)CC(=O)Nc1c(C)cccc1C(C)C	-21.4%	?	3.26µM*	?	-86.1*	-7.0%
O=C(Nc1nccs1)c1ccc2c(=O)n3c(nc2c1)CCCCC3	-23.8%	?	16.4µM*	23.2%	0.0	0.5%
COc1ccc(OC)c(N(CC(=O)NC2CC3CCC2C3)S(=O)(=O)c2ccccc2)c1 (stereo not given)	-1.4%	?	?	-1.2%	-66.6*	-0.5%
C#CCn1c(=NC(=O)c2cccs2)sc2cccc(OC)c21	-19.9%	?	13µM*	0.5%	50.8	-21.0%
Cc1noc(-c2cccn3c(CNC(=O)c4cccc(Cl)c4)nnc23)n1	·	·	·	73.9%	·	·
O=C(Nc1ccc(Cl)cc1)N1CCC(c2nn(-c3ccc(Cl)cc3)c(=O)[nH]2)CC1	·	·	·	12.6µM*	·	·
COc1cc(CNC(=O)c2nccnc2N)ccc1O	·	·	·	-8.0%	·	·
CCC(C)NC(=O)c1cc(Sc2cccc(Cl)c2)nc2ccccc12 (stereo not given)	·	16.4µM*	14.6µM*	-16.2%	·	·
CC(Oc1ccccc1)C(=O)Nc1nc2c(s1)C(=O)CC(C)(C)C2 (stereo not given)	1.9%	-4.2%	-6.1%	0.0%	-11.0	2.9%
COc1ccc(CNC(=O)C(c2ccco2)N(C(=O)c2snc(C(N)=O)c2N)c2ccccc2OC)cc1 (stereo not given)	-3.6%	0.5%	?	-10.2%	?	-8.1%
O=C1/C(=C/c2cccs2)SC(=S)N1CCCC(=O)N(CCO)c1ccccc1	-1.1%	?	?	-12.7%	?	-10.5%
CC1(C)C2CC=C(/C=N/NC(=O)c3ccccc3O)C1C2 (stereo not given)	-19.1%	-2.3%	-6.5%	0.4%	10.1	-19.9%

Source: PubChem BioAssay
